An excerpt weighted towards active compounds, which were near 1.7% of everything screened.
Smad3 FoxH1 inh = Smad3 (human) transcription factor binding inhibition; TR-FRET Smad3/Dy647-FoxH1 peptide binding, europium anti-His; inhibition, % at 25 µM; 88,000 tested, 0.29% active;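 active = compounds that reduce the energy-transfer binding signal between the protein and its labelled peptide by more than half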;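 also: 0% = Smad3 plus labelled peptide maximal FRET and 100% = peptide-only background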
Target sequence (P84022 whole entry, looked up): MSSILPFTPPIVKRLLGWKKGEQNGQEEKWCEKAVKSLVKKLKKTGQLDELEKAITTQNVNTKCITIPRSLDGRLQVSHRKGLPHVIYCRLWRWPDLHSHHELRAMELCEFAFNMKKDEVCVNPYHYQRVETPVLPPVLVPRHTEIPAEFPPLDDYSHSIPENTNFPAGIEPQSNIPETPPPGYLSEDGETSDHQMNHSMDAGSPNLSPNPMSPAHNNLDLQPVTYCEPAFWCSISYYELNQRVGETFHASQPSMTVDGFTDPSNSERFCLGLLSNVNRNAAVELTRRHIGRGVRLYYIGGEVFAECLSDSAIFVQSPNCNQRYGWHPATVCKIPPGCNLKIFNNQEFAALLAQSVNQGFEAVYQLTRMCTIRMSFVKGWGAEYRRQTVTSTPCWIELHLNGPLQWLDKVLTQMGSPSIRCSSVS
MT1-MMP txn act = activates MT1-MMP transcription; HT1080 MT1-MMP promoter luciferase reporter, luminescence, overnight; stronger effect = higher value; 86,000 tested, 0.16% active; activation factor at 10 µM;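 active = activation factor of at least 2 for MT1-MMP transcription at 10 µM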
Measles CPE = protection of cells from measles virus; 140,000 tested, 1.5% active; Measles virus-infected cells, CPE protection, absorbance; protection (pct of control), % at 4 µM; in the data active = protection mostly above about 24%, no sharp cut-off; inactive = mostly below about 26%
Numbers without * were called inactive.

What do the screens show for `CC(C)[C@@H](C(=O)O)N1C(=O)c2ccccc2C1=O`?
Smad3 FoxH1 inh: -2.9

How did Cc1cccc(OCCN2CSC(=S)N(C)C2)c1 do in these assays?
Smad3 FoxH1 inh: -5.6; MT1-MMP txn act: 1; Measles CPE: 3.8

What do the screens show for `CCC1SC(CC)C(=O)N(CC(=O)Nc2ccc3c(c2)OCO3)C1=O` (stereo not given)?
Measles CPE: 31.4

How did Cc1ccccc1CNC(=O)c1ccccc1N do in these assays?
Smad3 FoxH1 inh: -5.9; Measles CPE: 1.4

What do the screens show for `NC(=O)C1c2ccccc2CSc2ccccc21` (stereo not given)?
Measles CPE: 7.0

Results for CC(C)(C)NC(=O)Nc1ccc2nccnc2c1 ?
Smad3 FoxH1 inh: 8.9; MT1-MMP txn act: 1.3; Measles CPE: 20.5

Results for O=C(Nc1ccc([N+](=O)[O-])cc1)Nc1ccc(OC(F)F)c(Cl)c1 ?
Measles CPE: 2.7

How did CC(C)c1ccc(C2CC(=O)c3cnc(N4CCc5ccccc5C4)nc3C2)cc1 (stereo not given) do in these assays?
Measles CPE: 17.7

How did Cc1c(C(=O)Nc2ccc(Cl)cn2)oc2ccccc12 do in these assays?
Smad3 FoxH1 inh: -6.9; MT1-MMP txn act: 2.1*; Measles CPE: 14.0

How did CCOC(=O)c1ccc(NC(=O)Cn2cccc2)cc1 do in these assays?
Smad3 FoxH1 inh: -3.1; MT1-MMP txn act: 1.2; Measles CPE: 1.5

How did O=C(O)CC[P+](c1ccccc1)(c1ccccc1)c1ccccc1 do in these assays?
Smad3 FoxH1 inh: 26.4

Results for O=C(COc1ccc(F)cc1)NCC1CCCO1 (stereo not given) ?
Smad3 FoxH1 inh: -8.6; MT1-MMP txn act: 1.2; Measles CPE: 42.7*

Results for COC(=O)c1sccc1NC(=O)CN(C)NS(=O)(=O)c1ccc(F)cc1 ?
Measles CPE: 13.0

What do the screens show for `CC(C)CC(c1nnnn1C1CCCCC1)N1CCN(c2ncccn2)CC1` (stereo not given)?
Smad3 FoxH1 inh: -9.3; MT1-MMP txn act: 1; Measles CPE: 4.2

What do the screens show for `Cc1c(C(=O)Nc2cnccn2)oc2ccccc12`?
Smad3 FoxH1 inh: 11.8; MT1-MMP txn act: 1.2; Measles CPE: 10.1

Results for CC(=O)NCCOc1ccc2oc3ccccc3c2c1 ?
Smad3 FoxH1 inh: 11.4; MT1-MMP txn act: 1.3; Measles CPE: 47.1*

Results for CCn1nnnc1SCC(=O)N1CCOCC1 ?
Smad3 FoxH1 inh: 12.6; MT1-MMP txn act: 1; Measles CPE: 27.9*

Results for O=C(Oc1ccc2ccccc2c1Br)N1CCCCCC1 ?
Measles CPE: 47.3*

Results for CC(C)OCCCNS(=O)(=O)c1ccc2ccccc2c1 ?
Smad3 FoxH1 inh: 6.8; MT1-MMP txn act: 1.1; Measles CPE: 30.1*

Results for CNc1ccc(Br)cc(C(=O)/C=C/c2ccc(OC)cc2)c1=O ?
Measles CPE: 12.7

What do the screens show for `COC(=O)[C@@]1(Cc2ccc(F)cc2)[C@H]2c3cc(C(=O)N(C)C)n(Cc4cccc5ccccc45)c3C[C@H]2CN1C(=O)c1ccccc1`?
MT1-MMP txn act: 1.2

How did CCCCNC(=O)NCc1cnn(C)c1C do in these assays?
Measles CPE: 8.7

Results for COC(=O)c1sccc1NC(=O)CN(C)NS(=O)(=O)c1ccc(Cl)cc1 ?
Measles CPE: 43.6*

What do the screens show for `CCNC(=O)c1ccccc1-c1nc(-c2ccccc2Cl)no1`?
Smad3 FoxH1 inh: 4.5; MT1-MMP txn act: 1.1; Measles CPE: 34.7*

Results for Cc1c(NC(=S)N/N=C\c2ccccc2O)c(=O)n(-c2ccccc2)n1C ?
Measles CPE: 54.9*

How did O=C(O)Cc1c[nH]c2ccc(F)cc12 do in these assays?
Smad3 FoxH1 inh: -1.1

What do the screens show for `O=c1cc(O)c2c(=O)n(C3CCCCC3)c3ccccc3c2o1`?
Measles CPE: 0.5

How did COc1ccc([C@@H]2Sc3cc(OC)ccc3N(CCN(C(C)C)C(C)C)C(=O)[C@H]2OC(C)=O)cc1 do in these assays?
Smad3 FoxH1 inh: -2.2; MT1-MMP txn act: 1.1; Measles CPE: 47.6*

What do the screens show for `COc1ccc(C)cc1S(=O)(=O)N(CC(=O)Nc1cccc([N+](=O)[O-])c1)c1ccc(C)c(C)c1`?
Measles CPE: 49.5*

What do the screens show for `O=C(O)NCc1ccccc1` (tested in a mixture with another compound)?
Smad3 FoxH1 inh: -8.7

How did O=C(NCC(c1cccs1)N1CCOCC1)c1ccccc1NS(=O)(=O)c1ccc(Cl)c([N+](=O)[O-])c1 (stereo not given) do in these assays?
Measles CPE: 5.6

What do the screens show for `CC(=O)c1c(C(C)=O)c(C)n(-c2ccc(N)c(C)c2)c1C`?
Smad3 FoxH1 inh: -10.4; Measles CPE: 10.8

How did N=C(N)SCCc1ccccn1 do in these assays?
Smad3 FoxH1 inh: 0.2

High-throughput results: PubChem BioAssay, several laboratories
